The panel holds about 83,000 compounds, 20% with a hit somewhere; the sample as a whole holds those more often.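 Single-concentration screen, 48 h exposure, 96-well plates. Endpoint: percent growth. Below 10 = active.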 A number with no mark means an inactive call. The source made the active and inactive calls.

For twelve molecules, growth results are on record in PubChem BioAssay (NCI).

Among the test systems are DU-145 prostate; K-562 leukemia; MALME-3M melanoma; MDA-MB-231 breast; RXF 393 renal; SF-268 CNS; SF-295 CNS; SF-539 CNS; UACC-257 melanoma; M14 melanoma; HT29 colon; SNB-75 CNS; SNB-19 CNS; U251 CNS; PC-3 prostate; SK-MEL-5 melanoma; UACC-62 melanoma; LOX IMVI melanoma; SK-MEL-28 melanoma; HCT-15 colon.
Common to all, as to assay: NCI-60 one-dose screen, 48 h (100 = growth as untreated, 0 = no growth, -100 = all killed)
Details in all cases: 10 µM unless noted

Turning to `COc1ccc2c(c1)C(=O)/C(=C/c1cccc(OCC(=O)Nc3nc(C)c(C)s3)c1)O2`, the growth is -76.3% (active) in the assay with DU-145 prostate; -72.2% (active) with K-562 leukemia; -58% (active) in the assay with MALME-3M melanoma; -25.1% (active) with MDA-MB-231 breast; -57.2% (active) in the assay on RXF 393 renal; -45.5% (active) in the assay on SF-268 CNS. Also, the growth in the assay with SF-295 CNS was -82.7% (active); in the assay on SF-539 CNS, -80.6% (active); with UACC-257 melanoma, 37%; in the assay on M14 melanoma, -44.4% (active); with HT29 colon, -82.2% (active); in the assay with SNB-75 CNS it was -95.3% (active). For the same molecule, the growth was 80.6% in the assay on SNB-19 CNS; 0% (active) in the assay on U251 CNS; -85.4% (active) in the assay on PC-3 prostate; 40.4% with SK-MEL-5 melanoma; 47.1% in the assay on UACC-62 melanoma; -63.9% (active) in the assay on LOX IMVI melanoma. In addition, the growth with SK-MEL-28 melanoma was 11.2%.

As to `CCOc1ccccc1-c1cc(-c2cccs2)c(C#N)c(=O)[nH]1`, the growth is 111% in the assay on DU-145 prostate; 48.6% in the assay with K-562 leukemia; 84.9% in the assay with MALME-3M melanoma; 89% with MDA-MB-231 breast; 79.6% in the assay with RXF 393 renal; 92.5% in the assay with SF-268 CNS. In addition, the growth is 93.6% with SF-295 CNS; 87.3% with SF-539 CNS; 101% in the assay on UACC-257 melanoma; 85.1% in the assay on M14 melanoma; 120% with HT29 colon; 45.8% in the assay with SNB-75 CNS. Further, the growth with SNB-19 CNS is 86.1%; in the assay on U251 CNS, 88.6%; in the assay on PC-3 prostate, 84.5%; in the assay on SK-MEL-5 melanoma it was 85.8%; with UACC-62 melanoma, 63.7%; in the assay on LOX IMVI melanoma, 86.6%. Besides, the growth in the assay with SK-MEL-28 melanoma was 94.6%.

On to `COc1ccc(C(=O)COc2ccc(/C=C3\Oc4ccccc4C3=O)cc2)cc1`, for which the growth is 120% in the assay on DU-145 prostate; 101% in the assay on K-562 leukemia; 112% in the assay with MALME-3M melanoma; 83.6% in the assay on MDA-MB-231 breast; 95.4% in the assay on RXF 393 renal; 108% in the assay on SF-268 CNS. In addition, the growth is 172% in the assay on SF-295 CNS; 94.7% with SF-539 CNS; 97.8% in the assay with UACC-257 melanoma; 96.8% with HCT-15 colon; 102% with HT29 colon; 89.7% with SNB-75 CNS. In addition, the growth was 90.9% with SNB-19 CNS; 97.4% in the assay with U251 CNS; 97.3% in the assay on PC-3 prostate; 85.8% in the assay with SK-MEL-5 melanoma; 72.5% with UACC-62 melanoma; 92.6% with LOX IMVI melanoma. Further, the growth in the assay on SK-MEL-28 melanoma is 123%.

Take `O=C(N=c1oc2ccccc2cc1-c1cc2ccccc2[nH]1)c1ccc(Cl)cc1`: the growth in the assay with DU-145 prostate was 51.3%; in the assay with K-562 leukemia it was 26.5%; with MALME-3M melanoma it was 94.1%; in the assay with MDA-MB-231 breast, 51.2%; in the assay on RXF 393 renal, 59.9%; with SF-268 CNS, 35.5%. Further, the growth with SF-295 CNS was 60.3%; with SF-539 CNS, 52.8%; in the assay on UACC-257 melanoma it was 98.7%; in the assay on M14 melanoma, 79.7%; with HT29 colon, 65.7%; with SNB-75 CNS, 53.6%. The growth in the assay with SNB-19 CNS is 32.6%; in the assay with U251 CNS, 28.9%; in the assay on PC-3 prostate it was 27.2%; in the assay with SK-MEL-5 melanoma, 96.1%; in the assay on UACC-62 melanoma it was 63.1%; in the assay with LOX IMVI melanoma, 60.5%. Further, in the assay with SK-MEL-28 melanoma, the growth was 95.3%.

In the case of `Cc1nn(-c2ccccc2)c(Cl)c1/C=C(/NC(=O)c1ccccc1)c1nc2ccccc2[nH]1`, the growth in the assay on DU-145 prostate is 117%; in the assay with K-562 leukemia, 88.4%; in the assay on MALME-3M melanoma it was 48.9%; in the assay on MDA-MB-231 breast, 85.5%; with RXF 393 renal, 119%; in the assay with SF-268 CNS, 104%. Also, the growth in the assay on SF-295 CNS was 92.9%; in the assay with SF-539 CNS, 110%; with UACC-257 melanoma it was 90.1%; in the assay with M14 melanoma it was 70%; with SNB-75 CNS it was 96.9%; in the assay with SNB-19 CNS, 101%. Besides, the growth in the assay on U251 CNS was 92.4%; in the assay with PC-3 prostate, 78%; in the assay on SK-MEL-5 melanoma, 107%; with UACC-62 melanoma it was 75%; with LOX IMVI melanoma it was 96.8%; in the assay with SK-MEL-28 melanoma, 83.6%.

As to `COc1ccc(N2CCN(c3nc(-c4cc(OC)c(OC)c(OC)c4)nc4ccccc34)CC2)cc1`, the growth is 93.5% with DU-145 prostate; 79.1% in the assay with K-562 leukemia; 108% in the assay with MALME-3M melanoma; 71% in the assay with MDA-MB-231 breast; 92.6% in the assay with RXF 393 renal; 87.7% in the assay with SF-268 CNS. Also, the growth with SF-295 CNS was 95.2%; in the assay on SF-539 CNS it was 96.9%; in the assay on UACC-257 melanoma, 102%; in the assay on M14 melanoma it was 71.3%; with HT29 colon it was 81.5%; in the assay with SNB-75 CNS, 84.5%. Besides, the growth with SNB-19 CNS is 93.5%; with U251 CNS, 96.1%; in the assay with PC-3 prostate it was 41.3%; in the assay with SK-MEL-5 melanoma, 46.4%; with UACC-62 melanoma, 56%; in the assay on LOX IMVI melanoma it was 79.3%. Moreover, the growth in the assay on SK-MEL-28 melanoma is 87.1%.

With `N/C(=N\c1nc2ccccc2s1)NC(=O)Nc1cccc(Cl)c1`, the growth was 52.4% in the assay on DU-145 prostate; 13.9% with K-562 leukemia; 42.6% with MALME-3M melanoma; 59.4% with MDA-MB-231 breast; 68.6% in the assay on RXF 393 renal; 55.9% in the assay on SF-268 CNS. The growth in the assay on SF-295 CNS is 40%; in the assay with SF-539 CNS, 2.83% (active); with UACC-257 melanoma, 48.9%; in the assay on M14 melanoma, 10.3%; in the assay on HT29 colon, 10.2%; in the assay on SNB-19 CNS it was 42.2%. The growth in the assay on U251 CNS was 26.1%; in the assay with PC-3 prostate, 42.4%; in the assay on SK-MEL-5 melanoma, 32.3%; in the assay with UACC-62 melanoma, 25.8%; in the assay with LOX IMVI melanoma it was 38.9%; with SK-MEL-28 melanoma, 60.1%.

For the molecule `CNc1ccc(NC)c2c1C(=O)c1ccccc1C2=O`, the growth with DU-145 prostate is 92.6%; in the assay on K-562 leukemia, 96%; in the assay on MALME-3M melanoma, 120%; in the assay with MDA-MB-231 breast, 77.2%; in the assay with RXF 393 renal it was 75%; with SF-268 CNS, 76.4%. In addition, the growth with SF-295 CNS is 65.9%; in the assay with SF-539 CNS, 56%; in the assay with UACC-257 melanoma, 85.2%; in the assay on M14 melanoma it was 113%; in the assay with HT29 colon, 98.7%; with SNB-75 CNS it was 52.3%. The growth in the assay with SNB-19 CNS is 85.5%; in the assay with U251 CNS, 87%; in the assay with PC-3 prostate, 84%; in the assay on SK-MEL-5 melanoma, 93.6%; in the assay on UACC-62 melanoma, 87.9%; with LOX IMVI melanoma, 84.9%. In the assay on SK-MEL-28 melanoma, the growth is 102%.

Take `O=[N+]([O-])c1ccc(OCCO)cc1`: the growth was 107% with DU-145 prostate; 78.8% in the assay with K-562 leukemia; 107% in the assay on MALME-3M melanoma; 114% in the assay with MDA-MB-231 breast; 105% in the assay on RXF 393 renal; 100% in the assay with SF-268 CNS. The growth in the assay on SF-295 CNS is 105%; in the assay with SF-539 CNS, 108%; with UACC-257 melanoma, 104%; with M14 melanoma it was 109%; with HT29 colon, 108%; with SNB-75 CNS, 103%. The growth with SNB-19 CNS is 101%; with U251 CNS, 104%; in the assay on PC-3 prostate it was 87.2%; with SK-MEL-5 melanoma it was 109%; in the assay with UACC-62 melanoma, 96.9%; in the assay on LOX IMVI melanoma, 97.8%. Moreover, in the assay with SK-MEL-28 melanoma, the growth was 114%.

Regarding `O=C1/C(=C/c2ccc(F)cc2)C=C(c2ccccc2)N1CCc1ccccc1`, the growth with DU-145 prostate was 81.6%; in the assay on K-562 leukemia, 71.4%; in the assay with MALME-3M melanoma, 39.1%; in the assay with MDA-MB-231 breast, 57.5%; with RXF 393 renal, 56.2%; in the assay on SF-268 CNS, 74.2%. Besides, the growth in the assay with SF-295 CNS is 35.9%; in the assay with SF-539 CNS it was 79.5%; with UACC-257 melanoma, 38.6%; in the assay with M14 melanoma, 46%; in the assay on HT29 colon, 63.2%; in the assay with SNB-19 CNS it was 45.1%. In addition, the growth is 46.9% in the assay with U251 CNS; 51.2% in the assay on PC-3 prostate; 73% with SK-MEL-5 melanoma; 50.1% with UACC-62 melanoma; 70.7% in the assay with LOX IMVI melanoma; 72.6% in the assay with SK-MEL-28 melanoma.

In the case of `Cc1ccc(C(=O)C2=C(O)C(=O)N(Cc3cccnc3)C2c2ccccc2F)o1` (centres undefined), the growth is 105% with DU-145 prostate; 76.7% in the assay on K-562 leukemia; 101% with MALME-3M melanoma; 106% in the assay with MDA-MB-231 breast; 95.8% in the assay with RXF 393 renal; 98.1% in the assay with SF-268 CNS. The growth with SF-295 CNS was 93.1%; with SF-539 CNS, 95.1%; in the assay on UACC-257 melanoma it was 95.7%; in the assay with M14 melanoma, 101%; in the assay on HT29 colon it was 108%; with SNB-75 CNS, 94.6%. The growth with SNB-19 CNS was 105%; in the assay with U251 CNS, 91.6%; with PC-3 prostate, 96.7%; with SK-MEL-5 melanoma it was 100%; in the assay with UACC-62 melanoma, 102%; in the assay with SK-MEL-28 melanoma it was 115%.

Turning to `COc1ccc(C2c3ccc4ccccc4c3Oc3nc(C)[nH]c(=O)c32)cc1` (centres undefined), the growth in the assay with DU-145 prostate was 114%; with K-562 leukemia, 90.6%; in the assay on MALME-3M melanoma, 97%; in the assay on MDA-MB-231 breast, 93.6%; in the assay on RXF 393 renal, 108%; with SF-268 CNS, 94.3%. Moreover, the growth in the assay with SF-295 CNS is 105%; in the assay on SF-539 CNS it was 96.8%; in the assay on UACC-257 melanoma, 111%; with M14 melanoma, 95.7%; in the assay on HT29 colon, 142%; in the assay on SNB-75 CNS, 76.8%. In addition, the growth was 94.7% in the assay with SNB-19 CNS; 103% in the assay with U251 CNS; 96% in the assay on PC-3 prostate; 101% in the assay on SK-MEL-5 melanoma; 94.5% with UACC-62 melanoma; 88.8% in the assay with LOX IMVI melanoma. In addition, the growth with SK-MEL-28 melanoma is 98.7%.
